Screening results as filed in PubChem BioAssay.
Rows were chosen to be rich in hits. Some 3.2% of all compounds tested hit in one or more screens of this group.
AMA1 RON2 block: disrupts binding of P. falciparum AMA1 to RON2 | AlphaScreen AMA1-biotinylated RON2 peptide binding | Potency, µM (doses to about 58.2 µM), for the others: at the top dose activity change, negative = inhibition, hits mostly inhibitors | 360,000 tested, 0.2% active;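 also: 0% = vehicle wells and -100% = peptide control; nearly all actives have a fitted effect of over 45% in size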
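AMA1 (3D7) with his tag at 25 nM final met compounds first, then biotinylated RON2 peptide at 25 nM; detection used donor plus acceptor beads, 10 µg/mL apiece, read by AlphaScreen after 30 min at room temperature.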
RE007 growth inh: less growth of the S. pombe RE007 Vpr strain. S. pombe RE007 Vpr strain, BacTiter-Glo ATP luminescence, 24 h. Potency, µM (series often up to 92.2 µM), inactives show at the highest dose activity change, negative = less growth, most hits filed as inhibitors. 360,000 tested, 0.21% active; active = well fitted falling curve with a large enough effect; inconclusive = small, poorly fitted or top-dose-only effect; inactive = no such curve, though single readings can be large or run the other way; also: nearly all actives have a fitted effect of over 50% in size
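Fission yeast RE007 carrying one integrated HIV-1 vpr copy, seeded at OD 0.01 in PMG+AL medium with 23 nL pinned compound. Grown 24 h at 30 degrees; viability read by BacTiter-Glo luminescence after 5 min.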
LmPK inhibitor: LmPK (Leishmania mexicana) enzyme inhibition; purified LmPK, Kinase-Glo ATP luminescence, 1 h; Potency, µM (doses to about 57.5 µM), without a hit: at the highest dose activity change, negative = inhibition, hits mostly inhibitors; 290,000 tested, 0.37% active; AID 1721
Target sequence (Q27686 whole entry, looked up): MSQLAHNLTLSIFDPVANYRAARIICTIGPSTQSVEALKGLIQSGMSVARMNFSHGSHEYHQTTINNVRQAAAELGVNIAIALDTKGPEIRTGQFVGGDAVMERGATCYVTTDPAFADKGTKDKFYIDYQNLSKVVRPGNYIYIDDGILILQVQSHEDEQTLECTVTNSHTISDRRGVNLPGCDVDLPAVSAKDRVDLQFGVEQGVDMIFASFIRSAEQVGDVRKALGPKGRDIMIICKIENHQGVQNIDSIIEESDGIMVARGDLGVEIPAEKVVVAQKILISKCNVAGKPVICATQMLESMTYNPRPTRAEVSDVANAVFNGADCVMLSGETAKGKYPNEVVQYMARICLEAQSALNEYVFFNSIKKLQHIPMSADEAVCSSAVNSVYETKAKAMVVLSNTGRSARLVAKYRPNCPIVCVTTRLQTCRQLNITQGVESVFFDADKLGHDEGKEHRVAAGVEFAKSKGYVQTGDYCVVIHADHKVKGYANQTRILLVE
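Purified LmPK (0.1 nM) with 0.5 mM PEP and 0.1 mM ADP in imidazole buffer pH 7.2 with MgCl2/KCl, 1 h at room temperature. ATP formed was read by luciferase luminescence and normalized to no-enzyme and uninhibited controls.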
Sm TGR inh: blocks Schistosoma mansoni thioredoxin glutathione reductase; Q962Y6; 360,000 tested, 3% active; purified TGR, DTNB reduction, TNB absorbance 405 nm; Potency, µM (series often up to 114 µM), for inactives: at the top dose activity change, negative = inhibition, most hits filed as inhibitors; also: nearly all actives have a fitted effect of over 60% in size
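TGR 20 nM + NADPH 100 uM (dispensed conc.), cpd preinc 15 min RT; start with NADPH (500 uM addition) then DTNB (15 mM addition). Kinetic TNB absorbance, 405 nm filter. Four-parameter Hill fit across titration.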
Tb PYK inh: inhibitors of Trypanosoma brucei pyruvate kinase; Potency, µM (titrated, usually from 76.8 µM), without a hit: top-dose activity, negative = inhibition, most hits filed as inhibitors; AID 624173; TbPYK enzyme, Kinase-Glo Plus ATP luminescence, 45 min; 410,000 tested, 0.12% active; also: nearly all actives have a fitted effect of over 50% in size
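Readout: single end-point luminescence (Kinase-Glo Plus, 10 min). Reaction conditions were TbPYK/substrate plus 130 uM ADP, 45 min at RT, pH 7.2 TEA buffer. No-enzyme wells served as controls, and data were normalized before concentration-response fitting.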
An asterisk follows results filed as active; u = inconclusive; x = no result given; ! = a repeat was not active; [ ] = remark or other dose. Unless noted, calls follow the shape of the dose curve; as a rule, active = well fitted curve in the direction sought with a large enough effect; inconclusive = small, poorly fitted or top-dose-only effect, or another doubt; inactive = no such curve, though single readings can be large; an effect the other way counts as inactive or inconclusive. Unless noted, % is scaled to controls: 0 for no effect and ±100 for the full control effect; potency is read from the fitted curve at half-maximal effect.

SMILES | AMA1 RON2 block | RE007 growth inh | LmPK inhibitor | Sm TGR inh | Tb PYK inh
CN1CCN(C(=O)C2=C[C@@H](c3ccc(Br)cc3)C[C@@H](OCc3ccc(CO)cc3)O2)CC1 | -5.1% | 1.4% | 5.3% | -30.0% | -9.5%
O=C1CC(N2CCCN(C3CC(=O)N(c4ccc(F)cc4)C3=O)CC2)C(=O)N1c1ccc(F)cc1 (stereo not drawn) | 25.9% | 4.47µM* | -1.2% | 20µM* | -9.2%
O=C(O)c1ccccc1C(=O)NCc1ccc(F)cc1 | 4.2% | 18.4% | -0.1% | 0.0% | -1.6%
CCOC(=O)c1c(NC(=O)CCc2ccc(CC)o2)sc(C)c1C | 13.7% | -24.5% | 2.7% | -2.2% | -10.5%
COc1ccc(C[C@H]2CN3C(=NC[C@@H]3Cc3ccccc3)N2CCNC(=O)CCC2CCCCC2)cc1 | -2.5% | 1.0% | 2.4% | -9.9% | -8.8%
CCOC(=O)C1CCN(Cc2cc(Cl)c3ccccc3c2O)CC1 | -13.5% | u | 2.5% | 4.47µM* | 1.3%
O=c1cc2nc(-c3ccccc3F)nc(SCc3ccc(Br)cc3)n2[nH]1 | x | x | x | 7.5% | 0.9%
COc1cc(OC)cc(C(=O)NNC(=O)c2ccccn2)c1 | 115.1% | -2.4% | -3.9% | 1.0% | -12.1%
CCOc1cc(-c2ccc3c(c2)OCO3)cc(=O)c2c(C)oc(C)c12 | x | x | 7.8% | 35.5µM* | x
CN(C)c1ccc(C2CNC(c3ccc(Cl)c([N+](=O)[O-])c3)c3[nH]c4ccccc4c32)cc1 (stereo not drawn) | 20µM* | 27.4% | -1.3% | u | 1.3%
COc1cc(C(C[N+](=O)[O-])c2c(C)cc3ccccn23)ccc1O (stereo not drawn) | -10.0% | u | -3.6% | 17.8µM* | u
COc1ccc(-c2ccn(-c3cccc(F)n3)n2)cc1 | 31.9% | -15.8% | 6.6% | 28.2µM* | -0.5%
CCCCNc1ccc(C(=O)OCCN(CC)CC)cc1 | x | x | x | x | 4.1%
CCOC(=O)c1cc2c(=O)n3ccccc3nc2n(Cc2ccco2)c1=NC(=O)c1ccc(OC)cc1OC | -1.2% | -12.7% | 7.8% | 31.6µM* | -10.6%
Cc1cc(C)cc(C(=O)Nc2c(C(=O)Nc3ccccc3F)oc3ccccc23)c1 | x | x | x | 18.0% | -11.0%
CCc1cccc(C)c1NS(=O)(=O)c1cc2[nH]c(=O)c(=O)[nH]c2cc1C | x | x | x | 2.6% | 2.6%
COc1cc(NC2c3ncccc3C(=O)N2Cc2ccco2)cc(OC)c1 (stereo not drawn) | -21.4% | -3.4% | 5.3% | 44.7µM* | u
CCN(CC(=O)Nc1c(F)cccc1F)C(=O)c1ccc2c(c1)NC(=O)C(C)S2 (stereo not drawn) | 8.7% | -0.6% | x | 4.4% | 0.2%
CCCCn1c(-c2ccc([N+](=O)[O-])cc2)n[nH]c1=S | -3.6% | 9.6% | u | 5.1% | 1.12µM*
COC(=O)c1c(NC(=O)CCc2ccc(C)o2)sc(C)c1C | 15.4% | 33.8% | -8.8% | 39.8µM* | -18.6%
C1=C(c2ccc(-c3ccccc3)cc2)Nc2ncnn2C1c1ccco1 (stereo not drawn) | 7.9% | u | -5.6% | 22.4µM* | -5.4%
O=c1[nH]n(-c2ccc(Cl)cc2)c(=O)c(Cl)c1Cl | -4.9% | -14.8% | 15.1% | 7.08µM* | 1.3%
COC(=O)c1scc(S(=O)(=O)C(C)C)c1N/N=C(\C#N)C(=O)c1ccc(Cl)cc1 | -1.8% | 2.7% | 11.6% | -3.9% | -13.6%
N=C(N)SCc1ncccc1O | 27.0% | 17.5% | -2.3% | 11.2µM* | -14.0%
Cc1cc(C)c2c(=O)cc(C(=O)Nc3ccc(S(=O)(=O)Nc4onc(C)c4C)cc3)oc2c1 | x | x | x | -7.2% | -3.0%
SMILES | AMA1 RON2 block | RE007 growth inh | LmPK inhibitor | Sm TGR inh | Tb PYK inh
O=c1c2c3nc4ccccc4nc3n(Cc3ccccc3)c2ncn1Cc1ccco1 | -13.0% | 29.6% | 2.2% | 8.91µM* | -18.2%
CC(=O)Oc1ccc(N(C(C)=O)S(=O)(=O)c2ccc(C)cc2C)c2ccccc12 | -3.2% | 11.7% | -7.6% | -2.7% | 2.2%
N[C@@H](C(=O)N[C@H]1C(=O)N2C(C(=O)O)=C(Cl)CC[C@H]12)c1ccccc1 | x | x | x | x | 3.3%
CCOC(=O)c1ccccc1Nc1cn(C(C)=O)c2ccccc12 | -18.0% | -9.6% | 1.6% | 47.2% | -6.0%
COc1ccc(N2CCN(C(=O)Cc3c(C(=O)O)c(C)cn3C)CC2)cc1 | x | x | x | -7.9% | -0.1%
COc1cccc(CSc2nc3n(n2)C(CC(C)C)C(C(=O)Nc2ccccc2OC)=C(C)N3)c1 (stereo not drawn) | x | x | x | -7.1% | 1.6%
Cc1cc(=O)[nH]c(N/N=C/C2=C(N3CCOCC3)C(=C\c3ccc(Cl)cc3)/CC2)n1 | -7.0%[2.32 µM] | -7.1% | -2.0% | 25.1µM* | -9.2%
Clc1ccc(CSc2nc3ncccc3[nH]2)cc1 | x | x | x | 1.2% | -0.7%
N/C(=N\OC(=O)c1ccc(Cl)cc1)c1[nH]ncc1Br | 70.6% | u | 10µM* | -2.6% | u
CCCN(CCC)CCCNC(=O)c1cc2c(=O)n(C)c3ccccc3c2s1 | x | x | x | 10µM* | -3.9%
CCn1nnc(NC(=O)Cc2ccc(Cl)cc2)n1 | 4.6% | 6.2% | 3.5% | 15.4% | -3.3%
O=C1CC(c2ccccc2Cl)c2c(sc3c(=O)[nH]c(CCl)nc23)N1 (stereo not drawn) | x | x | 2.9% | 25.1µM* | x
CCC(C)(Oc1ccc(C2(c3ccc(OC(C)(CC)C(=O)O)cc3)CCCCC2)cc1)C(=O)O (stereo not drawn) | x | x | x | x | -5.1%
Oc1c(/C=N/c2ncn[nH]2)ccc2ccccc12 | 33.4% | -5.4% | -21.1% | 31.6µM* | -0.2%
CCOc1ccccc1CNS(=O)(=O)c1ccc2c(c1)CCCN2C(C)=O | x | x | x | 10.8% | 1.2%
CCOc1ccc(N2C(=O)CC(SCCN)C2=O)cc1 (stereo not drawn) | u | 20µM* | -28.2% | u | 0.0%
Cc1ccc(-c2nc(C)sc2CC(=O)NCc2ccco2)cc1 | 2.1% | 3.5% | -1.0% | 22.4µM* | -17.8%
COc1ccccc1N1C(=O)NC(=O)/C(=C\c2cnn(-c3ccccc3)c2)C1=O | 0.0% | 10.7% | 0.0% | 4.6% | u
CC(=O)c1c(C)[nH]c(C(=O)CN2CCN(S(=O)(=O)c3ccccc3)CC2)c1C | 2.1% | -17.2% | x | 44.7µM* | 3.1%
